Assay results taken from PubChem BioAssay.
Values without a mark were called inactive. For some assays here: Measured potencies and affinities stand elsewhere. Activity calls are given as the source filed them. Unless noted, the rule behind the calls is not given here.

Experiments:
[1] = antimalarial activity against Dd2 strain (AID 2302;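 active = growth inhibition above 50% at the single 2 µM test dose, taken to imply half-maximal potency below 2 µM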;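 note: 0% = DMSO untreated growth and 100% = chloroquine plus artemisinin killed control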); settings: P. falciparum Dd2 in RBCs, LDH growth readout, 72 h; at 2 µM; active compounds read high
[2] = HepG2 cytotoxicity, primary screen, cytotoxicity control for P. falciparum antimalarial project, cell-based, ATP luminescence (AID 2303;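 active = inhibition above 50%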;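 note: 0% = DMSO wells and 100% = digitonin-killed cells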); settings: HepG2 viability, 24-48 h, at 10 µM, active compounds read high
[3] = target: L-lactate dehydrogenase (Plasmodium falciparum (isolate CDC / Honduras)) (UniProt Q27743); assay: PfLDH activity inhibition – cell lysate, 3D7 strain, counter-screen for P. falciparum growth inhibition project (AID 2304);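 note: 0% = vehicle and 100% = reference inhibitor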; settings: P. falciparum 3D7 crude extract, LDH APAD/NBT absorbance; at 2 µM; active compounds read high
[4] = inhibition of 3D7 malaria parasite growth – strain 3D7 (AID 2306);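 note: 0% = DMSO wells and 100% = chloroquine plus artemisinin control wells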; settings: P. falciparum 3D7 erythrocytic growth, LDH absorbance, 72 h; at 2 µM; active compounds read high
[5] = target: Calcium-dependent protein kinase 1 (Plasmodium falciparum (isolate 3D7)) (UniProt P62344); assay: PfCDPK1 kinase inhibitors, biochemical, TCAMS library (AID 1159585; cut-off not given, nearly all actives have IC50 up to about 0.98 µM;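 note: inhibitors leave more ATP so luminescence rises with inhibition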); settings: recombinant PfCDPK1, Kinase-Glo ATP depletion luminescence
[6] = target: Plasmodium falciparum protein kinase 6 (PK6, PF3D7_1337100) (UniProt Q8IDW1); assay: PfPK6 kinase inhibitors, biochemical, TCAMS library (AID 1159586); settings: recombinant PfPK6, Kinase-Glo ATP depletion luminescence
[7] = target: Protein kinase 7 (PK7), Plasmodium falciparum 3D7 (PF3D7_0213400) (UniProt Q7YTF7); assay: inhibition of Plasmodium PK7 catalytic activity – biochemical, TCAMS antimalarial set, Kinase-Glo luminescence (AID 1159587); settings: recombinant PfPK7, Kinase-Glo ATP depletion luminescence
[8] = target: Calcium-dependent protein kinase 4 (Plasmodium falciparum (isolate 3D7)) (UniProt Q8IBS5); assay: PfCDPK4 kinase inhibitors, biochemical, TCAMS library (AID 1159588; cut-off not given, nearly all actives have IC50 up to about 0.91 µM); settings: recombinant PfCDPK4, Kinase-Glo ATP depletion luminescence
Calcium-dependent protein kinase 4 (Plasmodium falciparum (isolate 3D7)), sequence (Q8IBS5 whole entry, looked up): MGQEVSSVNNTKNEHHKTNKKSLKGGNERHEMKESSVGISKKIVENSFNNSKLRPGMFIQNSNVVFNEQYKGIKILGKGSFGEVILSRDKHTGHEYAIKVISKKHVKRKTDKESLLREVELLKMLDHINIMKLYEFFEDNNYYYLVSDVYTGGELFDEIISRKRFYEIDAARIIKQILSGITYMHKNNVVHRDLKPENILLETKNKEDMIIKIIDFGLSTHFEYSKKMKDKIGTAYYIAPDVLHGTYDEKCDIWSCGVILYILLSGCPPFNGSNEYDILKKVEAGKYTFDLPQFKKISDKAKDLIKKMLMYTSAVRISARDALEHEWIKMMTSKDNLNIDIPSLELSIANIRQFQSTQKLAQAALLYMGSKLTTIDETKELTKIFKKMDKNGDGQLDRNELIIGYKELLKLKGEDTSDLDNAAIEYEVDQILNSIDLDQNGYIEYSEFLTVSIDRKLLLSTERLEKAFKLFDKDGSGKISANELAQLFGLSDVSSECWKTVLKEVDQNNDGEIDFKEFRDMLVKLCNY

Calcium-dependent protein kinase 1 (Plasmodium falciparum (isolate 3D7)), sequence (P62344 whole entry, looked up): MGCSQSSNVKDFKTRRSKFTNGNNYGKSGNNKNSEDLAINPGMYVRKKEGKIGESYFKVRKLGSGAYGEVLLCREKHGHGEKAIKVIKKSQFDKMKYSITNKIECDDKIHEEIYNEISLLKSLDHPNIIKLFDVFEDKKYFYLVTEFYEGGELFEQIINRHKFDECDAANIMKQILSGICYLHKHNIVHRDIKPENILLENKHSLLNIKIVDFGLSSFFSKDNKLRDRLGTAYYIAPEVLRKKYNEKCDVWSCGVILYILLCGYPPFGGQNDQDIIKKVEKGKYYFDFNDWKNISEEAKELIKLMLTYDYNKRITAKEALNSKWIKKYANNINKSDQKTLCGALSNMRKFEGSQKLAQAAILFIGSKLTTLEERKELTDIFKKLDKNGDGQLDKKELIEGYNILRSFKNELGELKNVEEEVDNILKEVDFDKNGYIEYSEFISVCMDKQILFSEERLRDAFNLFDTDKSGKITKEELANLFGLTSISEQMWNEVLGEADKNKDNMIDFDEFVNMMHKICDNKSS
Protein kinase 7 (PK7), Plasmodium falciparum 3D7 (PF3D7_0213400), sequence (Q7YTF7 1-343): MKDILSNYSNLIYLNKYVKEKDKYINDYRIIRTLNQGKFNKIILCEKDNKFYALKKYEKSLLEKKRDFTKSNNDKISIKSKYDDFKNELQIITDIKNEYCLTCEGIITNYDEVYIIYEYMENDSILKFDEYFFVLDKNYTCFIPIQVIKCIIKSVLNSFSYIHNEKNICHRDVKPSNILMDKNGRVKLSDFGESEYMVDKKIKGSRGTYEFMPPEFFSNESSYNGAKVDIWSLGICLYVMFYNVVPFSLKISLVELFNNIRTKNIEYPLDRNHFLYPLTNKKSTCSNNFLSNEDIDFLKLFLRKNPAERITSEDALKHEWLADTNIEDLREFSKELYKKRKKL
Plasmodium falciparum protein kinase 6 (PK6, PF3D7_1337100), sequence (Q8IDW1 1-305): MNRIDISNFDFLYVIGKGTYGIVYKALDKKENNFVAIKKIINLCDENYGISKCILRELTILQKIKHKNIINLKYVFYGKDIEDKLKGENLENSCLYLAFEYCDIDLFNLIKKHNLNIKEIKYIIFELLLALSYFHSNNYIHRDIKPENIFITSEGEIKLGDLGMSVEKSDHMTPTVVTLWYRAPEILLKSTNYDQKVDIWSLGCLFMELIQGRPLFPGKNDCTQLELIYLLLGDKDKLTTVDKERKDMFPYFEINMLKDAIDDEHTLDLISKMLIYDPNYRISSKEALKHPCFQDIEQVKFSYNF
L-lactate dehydrogenase (Plasmodium falciparum (isolate CDC / Honduras)), sequence (Q27743 whole entry, looked up): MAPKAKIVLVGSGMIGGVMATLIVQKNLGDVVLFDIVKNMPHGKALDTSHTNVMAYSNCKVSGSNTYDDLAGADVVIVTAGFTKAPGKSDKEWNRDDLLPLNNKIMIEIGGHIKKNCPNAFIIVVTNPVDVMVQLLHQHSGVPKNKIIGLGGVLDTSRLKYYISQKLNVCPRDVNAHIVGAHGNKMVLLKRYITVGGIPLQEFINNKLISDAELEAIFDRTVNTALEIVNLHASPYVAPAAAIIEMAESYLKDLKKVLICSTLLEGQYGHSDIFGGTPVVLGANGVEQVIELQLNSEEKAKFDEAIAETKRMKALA

SMILES	growth inhibition [1]	inhibition [2]	inhibition [3] [%]	growth inhibition [4]	outcome [5]	outcome [6]	outcome [7]	outcome [8]
CC(C)Nc1ccc(Nc2ccnc3cc4ccccc4cc23)cc1	81% (active)	37%	-3	100% (active)	inactive	inactive	inactive	inactive
Cn1nc(-c2ccc(CN[C@@H]3CCc4ccc(O)cc43)cc2)c2cnc(NC3CCCC3)nc21	8%	12%	0	97% (active)	inactive	inactive	inactive	inactive
c1ccc(CN2CCC(NCc3ccc(-c4ccc(CNCc5cccnc5)cn4)cc3)CC2)cc1	13%	-1%	-5	97% (active)	inactive	inactive	inactive	inactive
Cc1nc2nc(N)nc(N)c2c(C)c1Cc1ccc(C(N)=O)cc1	-3%	55% (active)	3	97% (active)	inactive	inactive	inactive	inactive
Cc1ccc(-n2c(C)nc3c(Nc4ccc(-c5ccncc5)cc4)ncnc32)c(C)c1	99% (active)	38%	-4	99% (active)	inactive	inactive	inactive	inactive
O=C(Nc1cccc([N+](=O)[O-])c1)Nc1ccc(Cl)c(C(F)(F)F)c1	87% (active)	15%	6	96% (active)	inactive	inactive	inactive	inactive
COc1cc2nc(N3CCC(C(N)=O)CC3)nc(NCc3ccccc3)c2cc1OC	23%	23%	-7	100% (active)	inactive	inactive	inactive	inactive
COc1cc(C2=NN(S(=O)(=O)c3c(C)cc(C)cc3C)CCCC2)ccc1Cl	76% (active)	9%	1	85% (active)	inactive	inactive	inactive	inactive
O=C(Nc1ccc(S(=O)(=O)N2CCCCC2)cc1)c1cc(-c2cc(Cl)ccc2O)n[nH]1	87% (active)	36%	0	97% (active)	inactive	inactive	inactive	inactive
CN1CCC(NCc2ccc(-c3cccc(S(=O)(=O)NCC4CCCO4)c3)cc2)CC1 (stereo not given)	0%	8%	-1	90% (active)	inactive	inactive	inactive	inactive
COc1ccc(NC(=O)Nc2ccc(-c3ccc(-c4nc5ccccc5[nH]4)cc3)cc2)cc1	27%	22%	5	100% (active)	inactive	inactive	inactive	inactive
Cc1[nH]c(C)c(C2CCC(c3ccc(Cl)cc3)CC2)c(=O)c1Cl (stereo not given)	97% (active)	37%	-9	98% (active)	inactive	inactive	inactive	inactive
COc1cc2nc(N3CCN(c4cc(C)ccc4C)CC3)nc(N)c2cc1OC	12%	66% (active)	5	98% (active)	inactive	inactive	inactive	inactive
COc1ccc2ncc(F)c(CCN3C[C@H](CNCc4cc(C#N)c5c(c4)OCCO5)[C@H](O)C3)c2n1	64% (active)	7%	-5	100% (active)	inactive	inactive	inactive	inactive
c1cc(-c2ccc(CNC3CCOCC3)cc2)cc(-c2nc3ccccc3[nH]2)c1	100% (active)	30%	3	100% (active)	inactive	inactive	inactive	inactive
O=C(Cn1c(CCc2cccc(F)c2F)nc(=O)c2cccnc21)N(Cc1ccc(-c2ccc(C(F)(F)F)cc2)cc1)C1CCN(C2CCOCC2)CC1	67% (active)	100% (active)	1	94% (active)	inactive	inactive	inactive	inactive
O=C(CCNc1ccnc(NCC2CCCCC2)n1)Nc1ccccc1	48%	55% (active)	-3	95% (active)	inactive	inactive	inactive	inactive
O=C(Nc1ccc(Cl)cc1)Nc1ccc(-c2cccc(-c3nc4ccccc4[nH]3)c2)cc1	78% (active)	69% (active)	-3	100% (active)	inactive	inactive	inactive	inactive
CC[C@H](C)CNC(=O)c1cccc(-c2ccc(CN3CCC(N4CCCC4)CC3)cc2)n1	82% (active)	41%	-2	101% (active)	inactive	inactive	inactive	inactive
COCCN1CCC(N(CC2(O)CCN(c3ccc(C(F)(F)F)cc3)CC2)C(=O)Cn2c(SCc3cccc(F)c3F)cc(=O)c3ccccc32)CC1	75% (active)	29%	5	94% (active)	inactive	inactive	inactive	inactive

SMILES	growth inhibition [1]	inhibition [2]	inhibition [3] [%]	growth inhibition [4]	outcome [5]	outcome [6]	outcome [7]	outcome [8]
CO/C(=C\C=C\c1cc2cc(Cl)c(Cl)cc2[nH]1)C(=O)NCCCN1CCN(Cc2ccccc2)CC1	65% (active)	45%	-2	94% (active)	inactive	inactive	inactive	inactive
CCCCN(C(=O)c1ccccc1C)c1nnc(-c2ccccc2C)s1	94% (active)	10%	2	92% (active)	inactive	inactive	inactive	inactive
CC(C)(C)c1ccc(NC(=O)c2ccc(CN3CCCN(Cc4cccc(Cl)c4)CC3)cc2)cc1	7%	43%	-3	96% (active)	inactive	inactive	inactive	inactive
COc1cccc(CN2CCCN(Cc3cccc(NC(=O)c4cc5ccccc5s4)c3)CC2)c1	16%	17%	-9	89% (active)	inactive	inactive	inactive	inactive
CN(C)c1ccc(-c2ccc(C(=O)NC3CCN(Cc4ccc(F)cc4)CC3)s2)cc1	19%	34%	-1	87% (active)	inactive	inactive	inactive	inactive
CCCCCC(C)N=C(Nc1ccc(C#N)cc1O)Nc1ccccc1Br (stereo not given)	95% (active)	2%	-3	98% (active)	inactive	inactive	inactive	inactive
O=C(NCCCCN1CCC(c2ccc(C(F)(F)F)cc2C(F)(F)F)CC1)c1ccc(NC(=O)c2ccc(Cl)cc2)cc1	59% (active)	4%	7	99% (active)	inactive	inactive	inactive	inactive
NC1=NC2(CCCCC2)N(OCC2CCCCC2)C(N)=N1	49%	70% (active)	0	96% (active)	inactive	inactive	inactive	inactive
COc1ccc(CCNCCCCCCNCCc2ccc(Cl)cc2)c(Cl)c1OC	4%	88% (active)	5	101% (active)	inactive	inactive	inactive	inactive
CC1(C)N=C(N)N=C(N)N1OCCCCCOc1ccccc1	97% (active)	61% (active)	4	95% (active)	inactive	inactive	inactive	inactive
CC(C)CCN(Cc1cncn1Cc1cccc(Cl)c1)C(=O)c1cncc(-c2ccccc2)c1	-1%	9%	-2	99% (active)	inactive	inactive	inactive	inactive
CN(C)c1ccc(CN2CCCCC(NC(=O)c3cc(-c4ccccc4F)cs3)C2)cc1 (stereo not given)	28%	13%	5	100% (active)	inactive	inactive	inactive	inactive
CCCC(C)Nc1nc(C)cc(N[C@@H](Cc2ccccc2)C(=O)NCCc2ccccc2)n1 (stereo not given in full)	68% (active)	11%	-3	97% (active)	inactive	inactive	inactive	inactive
CC(C)CCn1c(Sc2ccc(C#N)c([N+](=O)[O-])c2)nnc1-c1ccc(Cl)cc1	39%	25%	-1	90% (active)	inactive	inactive	inactive	inactive
CCCc1cnc2nc(N)nc(N)c2c1C	3%	68% (active)	-3	93% (active)	inactive	inactive	inactive	inactive
COC(=O)c1ccc(-c2ccc(C(=O)NCC3CCN(c4nc(N)c5cc(OC)c(OC)cc5n4)CC3)cc2)cc1	100% (active)	53% (active)	-4	98% (active)	inactive	inactive	inactive	inactive
CN1CCN(CCCN(C(=O)Nc2cc(C(F)(F)F)cc(C(F)(F)F)c2)c2ccccc2Cc2ccccc2)CC1	92% (active)	35%	0	89% (active)	inactive	inactive	inactive	inactive
COc1cc(NC(=O)NC(CCN2CCC3(CCc4ccccc43)CC2)c2ccc(Cl)c(Cl)c2)cc(OC)c1OC (stereo not given)	66% (active)	66% (active)	6	90% (active)	inactive	inactive	inactive	inactive
NC(N)=Nc1ccc(OCCCCCOc2ccc(N=C(N)N)cc2)cc1	100% (active)	12%	-1	99% (active)	inactive	inactive	inactive	inactive
COc1ccc2nccc([C@H](O)CN3CCC(NCc4cc(C)c5c(c4)OCCO5)CC3)c2n1	35%	12%	3	96% (active)	inactive	inactive	inactive	inactive
